Rows were chosen to be rich in hits. Some 5.3% of all compounds tested hit in one or more screens of this group.
Sfp inh: Sfp phosphopantetheinyl transferase inhibition | Q9F4F7 | Biochemical Sfp PPTase activity, qHTS | Potency, µM, most hits filed as inhibitors | hit rate 3.5% among 310,000;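 also: the enzyme is Sfp with the accession as filed and its product quenches rhodamine fluorescence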
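Sfp 15 nM + cpd, 15 min RT; start w/ rhodamine-CoA 5 uM, BHQ-2-YbbR 12.5 uM (final); 50 mM Hepes pH 7.6, 10 mM MgCl2, 0.01% NP-40, 0.01% BSA; read 525/598 nm at 0 and 30 min.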
Coupling enz: coupling enzyme interference in Giardia aldolase counter-screen; coupling enzyme system counterscreen, AmpLite Red fluorescence; hit rate 0.67% among 290,000; activity change, negative = inhibition, % at 58.2 µM, hits read low; in the data active = activity change below about -30%
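Fluorescence at 525 nm excitation and 598 nm emission measured inhibition of the coupled detection system without aldolase. Compounds (at 57.5 uM final) were preincubated 10 min at room temperature with coupling enzyme reagent before a 20 min substrate/AmpLite Red step.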
Tau FP inhib: blocks human tau fibril formation measured by polarization | P10636 | K18 P301L tau heparin fibrillization, Alexa594 FP, 6 h | Potency, µM (doses to about 57.7 µM), most hits filed as inhibitors | hit rate 0.39% among 280,000; also: nearly all actives have a fitted effect of over 55% in size
Target sequence (P10636 561-689 P618L limits assumed): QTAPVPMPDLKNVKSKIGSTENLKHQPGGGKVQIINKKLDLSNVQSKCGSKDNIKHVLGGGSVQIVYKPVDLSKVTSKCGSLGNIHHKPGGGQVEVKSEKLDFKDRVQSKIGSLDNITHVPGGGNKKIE
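Steps: dispense K18 P301L tau (15 uM plus 0.24 uM Alexa 594 tracer, final) in pH 7 sodium acetate; add compound; add heparin (20 uM final); incubate 6 hr, 37 C; add ThT (30 uM final); after 1 hr ambient, read FP.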
Tau fibril ThT: tau fibrillization inhibition (ThT binding) | P10636 | hit rate 2.1% among 270,000 | recombinant tau K18 P301L, heparin-induced fibrillization, ThT fluorescence | Potency, µM (top dose mostly 57.4 µM), hits mostly inhibitors | AID 1460; also: nearly all actives have a fitted effect of over 55% in size
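Fibril formation assay: tau K18 P301L at 15 uM with trace Alexa 594 label, heparin inducer 20 uM, pH 7 sodium acetate buffer, 37 C for 6 hr; endpoint ThT signal.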
KDM4E inh: JMJD2E (human) inhibition | Potency, µM (titrated, usually from 57.1 µM), most hits filed as inhibitors | B2RXH2 | JMJD2E catalytic domain, FDH-coupled NADH fluorescence (FDH is formaldehyde dehydrogenase) | hit rate 1.6% among 230,000; active = well fitted inhibition curve with a large enough effect, not every such curve was filed as active; inconclusive = small, poorly fitted or top-dose-only effect, or another doubt; inactive = no such curve, though single readings can be large or run the other way; also: nearly all actives have a fitted effect of over 50% in size
Target sequence (B2RXH2 1-337 limits assumed): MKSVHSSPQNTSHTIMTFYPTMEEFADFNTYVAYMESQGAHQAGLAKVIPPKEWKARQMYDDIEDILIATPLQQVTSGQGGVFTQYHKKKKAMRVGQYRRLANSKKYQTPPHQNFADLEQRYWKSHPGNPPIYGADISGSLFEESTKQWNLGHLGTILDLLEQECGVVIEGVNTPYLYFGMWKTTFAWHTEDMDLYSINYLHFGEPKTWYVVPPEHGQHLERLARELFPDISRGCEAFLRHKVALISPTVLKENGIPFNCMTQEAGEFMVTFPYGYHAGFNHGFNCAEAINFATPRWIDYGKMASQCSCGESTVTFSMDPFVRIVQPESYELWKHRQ
Tau fluor cs: counter-screen for tau fibril formation inhibitors; tau K18 P301L Alexa594 fluorescence, heparin fibrillization; Potency, µM (highest dose often 57.7 µM); AID 1463; hit rate 0.93% among 280,000; also: nearly all actives have a fitted effect of over 55% in size
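Human tau K18 P301L (15 uM unlabeled, 0.24 uM Alexa 594-labeled) in 100 mM sodium acetate pH 7 with 20 uM heparin, 6 hr at 37 C. ThT 30 uM added, 1 hr ambient; Alexa 594 FP and total fluorescence read at 555/632 nm.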
A number is an active result; i = inactive; ? = inconclusive; nt = not tested or not shown; [ ] = remark or other dose. Unless noted, calls follow the shape of the dose curve; as a rule, active = well fitted curve in the direction sought with a large enough effect; inconclusive = small, poorly fitted or top-dose-only effect, or another doubt; inactive = no such curve, though single readings can be large; an effect the other way counts as inactive or inconclusive.

SMILES | Sfp inh | Coupling enz | Tau FP inhib | Tau fibril ThT | KDM4E inh | Tau fluor cs
CSCC[C@H](NC(=O)[C@H](CC(C)C)NC(=O)CCNC(=O)[C@@H](NC(=O)[C@H](Cc1ccccc1)NC(=O)[C@H](CO)NC(=O)[C@@H](N)CC(=O)O)C(C)C)C(N)=O | i | i | nt | nt | nt | nt
O=c1c(-c2ccc(F)cc2)nc2cncnc2n1Cc1ccc(F)cc1 | i | i | nt | nt | nt | nt
CC(C)=NNc1nc(-c2ccccc2)cs1 | 79µM | i | i | i | i | i
CCCOC(=O)c1cccc(Nc2nc(CCC)cc(=O)[nH]2)c1 | nt | nt | 22µM | i | nt | ?
S=C(Nc1cccc(Cl)c1Cl)Nn1cnnc1 | 35µM | i | ? | ? | i | i
Cn1c(CS/C(N)=N/N=C/c2ccccc2)c(Br)c(=O)n1-c1ccccc1 | 45µM | i | ? | ? | i | i
CC(=O)OCCNc1cc(SC(C)C)c2nonc2c1[N+](=O)[O-] | i | i | i | ? | i | i
Cc1ccc(CSCCNC(=O)C2CCN(S(=O)(=O)Cc3ccccc3)CC2)cc1 | nt | nt | i | i | nt | i
C=CCC(C)(O)c1cccs1 (centres undefined) | i | i | i | i | i | i
CN1CCc2cc(Cl)c(O)cc2[C@@H](c2ccccc2)C1 | i | i | i | i | i | i
CN1CCc2c(cc(O)c(O)c2Cl)C(c2cccc(Cl)c2)C1 (centres undefined) | nt | nt | i | ? | 14.1µM | i
O=C(Nc1sc2c(c1C(=O)O)CCCC2)c1ccc(Cl)cc1 | i | -36 | nt | nt | nt | nt
O=C(COc1ccccc1[N+](=O)[O-])N/N=C/c1ccccn1 | 50.1µM | i | i | i | i | i
CCc1ccc(NC(=O)C2CCN(S(=O)(=O)c3c(C)noc3/C=C/c3cccs3)CC2)cc1 | nt | nt | i | i | nt | ?
Cc1cccc(N=Nc2c(N)n[nH]c2-c2ccc(Cl)cc2)c1 | i | i | ? | ? | i | 8.9µM[quencher]
COc1cc(/C=C2/C(=O)NN(c3cccc(F)c3)C2=O)ccc1OC(=O)c1ccco1 | 56.2µM | i | i | ? | i | i
Cc1ccc(-n2c(C)cc(/C=N/Nc3ccc([N+](=O)[O-])cn3)c2C)cc1 | i | i | i | 2µM | i | ?
CCCCc1nc2c(c3c1C[C@H](C)OC3)CN(C(=O)NCCc1c[nH]c3ccccc13)CC2 | i | i | i[11.6 µM] | i[11.5 µM] | i[11.4 µM] | i[11.6 µM]
Cc1cc(O)c(C(C)C)cc1Cl | i | i | i | i | nt | i
Cc1ccc2c(c1)c1nnc(SCC(=O)Nc3ccc(N(C)C)cc3)nc1n2CC(=O)O | 79µM | i | nt | nt | nt | nt
CCc1cccc(NC(=O)Cn2c(-c3ccc(F)cc3)cc(C(C)=O)c2C)c1 | nt | nt | i | i | nt | i
COc1cc(O)c2c(=O)cc(-c3ccc(OC)c(-c4c(O)cc(O)c5c(=O)cc(-c6ccc(O)cc6)oc45)c3)oc2c1 | i | i | ? | i | ? | ?
CN(C)CCNc1nc(-c2ccco2)c2c(c1C#N)CC(C)(C)OC2 | i | i | i | i | ? | i
O=C1CCC/C1=C/Nc1ccc(Cl)cc1 | i | i | i | i | i | i
C#CCn1c(=NC(=O)c2cccs2)sc2cccc(OC)c21 | 79.4µM | i | i | i | ? | i
SMILES | Sfp inh | Coupling enz | Tau FP inhib | Tau fibril ThT | KDM4E inh | Tau fluor cs
COc1c(O)c(O)cc2c1oc1c3ccccc3oc(=O)c21 | ? | i | ? | 7.94µM | 15.8µM | 10µM[quencher]
COCCn1c(=O)c(-c2ccc(Cl)cc2)nc2cnc(OC)nc21 | i | i | nt | nt | nt | nt
C/C(=N\NS(=O)(=O)c1ccc(C(C)(C)C)cc1)c1ccccc1 | i | i | nt | nt | nt | nt
CSCC[C@H](N)C(=O)N[C@@H](CCC(=O)O)C(=O)N[C@H](C(=O)NCC(=O)N[C@@H](Cc1c[nH]c2ccccc12)C(=O)N[C@@H](Cc1ccc(O)cc1)C(=O)N[C@@H](CCCNC(=N)N)C(=O)N[C@@H](CO)C(=O)N1CCC[C@H]1C(=O)N[C@@H](Cc1ccccc1)C(=O)N[C@@H](CO)C(=O)N[C@@H](CCCNC(=N)N)C(=O)N[C@H](C(=O)N[C@H](C(=O)N[C@@H](Cc1cnc[nH]1)C(=O)N[C@@H](CC(C)C)C(=O)N[C@@H](Cc1ccc(O)cc1)C(=O)N[C@@H](CCCNC(=N)N)C(=O)N[C@@H](CC(N)=O)C(=O)NCC(=O)N[C@@H](CCCCN)C(=O)O)C(C)C)C(C)C)C(C)C | i | i | nt | nt | nt | nt
CCOC(=O)c1cnc2c(cnn2C)c1NCCC#N | i | i | ? | i | i | i
N#C/C(=C\c1cccs1)C(=O)c1ccccc1Cl | 28.2µM | i | i | i | ? | i
O=C(On1c(-c2ccccc2)nc2ccccc2c1=O)c1ccco1 | i | i | i | i | 20µM | i
Cc1cc2c(=O)n(Cc3ccco3)c(SCC(=O)c3ccc(Cl)s3)nc2s1 | 17.8µM | i | i | ? | ? | i
CCN(CC)S(=O)(=O)c1ccc2c(c1)N(CC(=O)Nc1c(C)cccc1C)C(=O)C1CCCN21 (centres undefined) | nt | nt | i | i | nt | i
CCSC1=C(C#N)C(c2ccc(OC)c(OC)c2)CC(=O)N1 (centres undefined) | i | i | i | i | i | i
